Assay results reported in publication PMC4336329 (PLoS ONE, 2015).
In all, about 310,000 compounds went through this assay and about 14,000 (4.5%) showed an effect of 50% or more. The effect is printed as a negative number. What follows is part of a selection rich in strong results, with near analogues and random picks from the rest.

Biological target: human ether-à-go-go-related gene (hERG) potassium channel (human, UniProt Q12809)
Assay: primary screen, population patch clamp on CHO cells stably expressing hERG; higher = less effect of the substance
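Further: peak tail current of the secondary pulse compared with the same well before compound.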

human ether-à-go-go-related gene (hERG) potassium channel, sequence (Q12809 whole entry, looked up): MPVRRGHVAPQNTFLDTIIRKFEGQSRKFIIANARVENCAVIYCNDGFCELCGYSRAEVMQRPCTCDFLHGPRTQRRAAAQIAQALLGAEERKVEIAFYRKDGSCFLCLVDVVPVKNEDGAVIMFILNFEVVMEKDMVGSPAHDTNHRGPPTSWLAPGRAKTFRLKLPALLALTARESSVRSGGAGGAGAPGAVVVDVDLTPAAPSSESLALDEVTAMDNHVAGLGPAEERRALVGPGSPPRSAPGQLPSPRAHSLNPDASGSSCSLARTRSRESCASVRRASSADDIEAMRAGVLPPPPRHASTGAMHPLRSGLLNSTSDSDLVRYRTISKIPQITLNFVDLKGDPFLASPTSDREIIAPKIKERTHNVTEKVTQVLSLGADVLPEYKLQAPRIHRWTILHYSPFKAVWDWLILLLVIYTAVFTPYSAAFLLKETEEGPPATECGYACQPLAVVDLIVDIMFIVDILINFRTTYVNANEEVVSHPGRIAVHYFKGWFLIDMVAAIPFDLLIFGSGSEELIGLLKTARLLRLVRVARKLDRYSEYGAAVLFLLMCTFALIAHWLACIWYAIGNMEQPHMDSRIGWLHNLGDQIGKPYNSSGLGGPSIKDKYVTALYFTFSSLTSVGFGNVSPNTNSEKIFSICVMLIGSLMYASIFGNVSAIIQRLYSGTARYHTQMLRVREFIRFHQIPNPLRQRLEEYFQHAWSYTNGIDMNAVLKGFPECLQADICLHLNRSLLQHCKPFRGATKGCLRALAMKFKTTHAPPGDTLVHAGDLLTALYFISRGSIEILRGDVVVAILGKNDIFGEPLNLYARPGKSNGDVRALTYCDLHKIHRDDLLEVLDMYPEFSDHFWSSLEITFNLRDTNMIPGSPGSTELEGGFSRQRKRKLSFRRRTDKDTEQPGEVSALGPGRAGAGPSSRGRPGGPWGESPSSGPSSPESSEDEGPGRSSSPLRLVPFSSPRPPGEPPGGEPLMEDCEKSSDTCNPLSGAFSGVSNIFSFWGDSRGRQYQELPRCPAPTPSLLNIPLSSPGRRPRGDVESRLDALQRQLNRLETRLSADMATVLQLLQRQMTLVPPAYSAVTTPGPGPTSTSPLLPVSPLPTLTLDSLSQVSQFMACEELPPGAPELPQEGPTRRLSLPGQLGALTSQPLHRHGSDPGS

Row | SMILES | hERG current change (%, negative = inhibition) at 10uM
1 | COc1ccc(N2C(=O)C(CN3CCCCC3)C2c2ccccc2)cc1 (stereo not shown) | -12%
2 | Cc1ccc(S(=O)(=O)N(C)C)cc1NC(=O)C(C)N(C)CCOc1ccc(Cl)cc1 (stereo not shown) | -26.7%
3 | COc1ccc(N2CCN(CCCNC(=O)c3cc4sccc4n3C)CC2)cc1 | -70.7%
4 | COC(C(=O)Nc1ccc(F)cc1)c1ccccc1 (stereo not shown) | -0.691%
5 | CCn1cc(C(=O)NCc2cccs2)c(=O)c2cc(S(=O)(=O)N3CCOCC3)ccc21 | -20.3%
6 | O=c1cc(-c2cc3ccccc3o2)c2cc(O)ccc2o1 | 13.3%
7 | O=C(NC1CCCCC1)C(c1ccco1)N(Cc1cccnc1)C(=O)C1COc2ccccc2O1 (stereo not shown) | -18.8%
8 | CCCn1c(=N)n(CC(=O)c2cccs2)c2ccccc21 | -22%
9 | Fc1ccc(CNCCc2ccccc2)cc1.O=C(O)C(=O)O | -18.2%
10 | COc1ccc(C(=O)C2CCCN(Cc3cccn3-c3ccccn3)C2)cc1F (stereo not shown) | -78.5%
11 | Cc1ccnc(NC(=O)c2cccc(S(=O)(=O)NCc3ccccc3)c2)c1 | -34.6%
12 | CCCc1cc(C(=O)Nc2ccccc2C(=O)OC)no1 | 7.76%
13 | O=C(Nc1ccccc1SCC1CSc2nc3ccccc3c(=O)n21)c1ccccc1 (stereo not shown) | -67.7%
14 | O=C(NCc1cccs1)C1CCN(S(=O)(=O)c2cccs2)CC1 | -32.1%
15 | Cc1cc(C)n2c(Nc3ccc4c(c3)OCCO4)c(-c3ccccc3)nc2n1 | -16.7%
16 | CCOc1cc(CNCC2CCCN2CC)cc(Cl)c1OC.Cl (stereo not shown) | -18%
17 | COc1ccc(C)cc1Nc1n[n+](-c2ccccc2)c(-c2cc([N+](=O)[O-])cc(OC)c2O)s1.[Cl-] | 6.15%
18 | CCOC(=O)N1CCN(C(=O)c2ccc3c(=O)n(Cc4ccc(Cl)cc4)c(=S)[nH]c3c2)CC1 | 4.36%
19 | COC(=O)C1=C(C)NC(=S)N(C(C)=O)C1c1ccccc1 (stereo not shown) | -8.87%
20 | O=C(/C=C/Nc1ccc(S(=O)(=O)Nc2cnc3ccccc3n2)cc1)c1cccnc1 | -12.9%
21 | CCOC(=O)N1CCN(C(=O)c2ccc(Cl)c(NC(=O)c3cccs3)c2)CC1 | -54.7%
22 | O=C(COC(=O)c1ccc([N+](=O)[O-])cc1)Nc1cccnc1Cl | -1.85%

Row | SMILES | hERG current change (%, negative = inhibition) at 10uM
23 | CCN1CCN(CC(=O)N2N=CCC2c2ccccc2)CC1 (stereo not shown) | 3.12%
24 | O=C(Cn1nnc(-c2ccncc2)n1)N1CCc2ccccc21 | 15.2%
25 | CC(=O)Nc1ccc(S(=O)(=O)Nc2cc3c(cc2C(C)=O)OCO3)cc1 | 20.7%
26 | CCN(CC)CCn1c2c(c(SCC(=O)Nc3ccc4c(c3)OCO4)nc1=O)CCC2 | -39.2%
27 | COC(=O)c1ccc(-c2cc(C(=O)O)c3cc4c(cc3n2)OCCO4)cc1 | -0.776%
28 | C=CCSc1ncccc1C(=O)NCCc1ccc(Cl)cc1 | 6.54%
29 | CC(C)(C)NC(=O)COC(=O)c1ccc(Cl)cc1O | 18.8%
30 | COc1ccccc1-c1nc(C(=O)NCC2CCCO2)cc2c1[nH]c1ccccc12 (stereo not shown) | -29%
31 | COc1ccc(OC)c(C(=O)c2c(C)oc3cc([N+](=O)[O-])c(O)c([N+](=O)[O-])c23)c1 | 13.3%
32 | O=C(NC1CCN(Cc2ccc(Cl)cc2)CC1)c1cn(-c2ccccc2)nc1-c1cccnc1 | -75.1%
33 | Cn1c(=O)c2[nH]c(COc3ccc(C(C)(C)C)cc3)nc2n(C)c1=O | -55.1%
34 | Cc1nc2cc(NC(=O)Nc3ccc(Br)cc3)ccc2o1 | 9.81%
35 | CN1CCN(C(=O)C2CCCN(c3ncnc4c3nc3n4CCCCC3)C2)CC1 (stereo not shown) | 1.36%
36 | CN(C)CCCNC(=O)c1cc(C(=O)c2c(Cl)cccc2Cl)c[nH]1 | -9.62%
37 | COc1cc(C(=O)OCC(=O)NC(C)CCc2ccccc2)cc(OC)c1OC (stereo not shown) | 9.14%
38 | O=C(NCC(c1cccs1)N1CCc2ccccc21)c1ccccc1 (stereo not shown) | 15.3%
39 | O=C(NC1CCN(Cc2ccccc2)CC1)c1cc(Br)c(Br)[nH]1 | -2.75%
40 | CCc1ccc(CN2CCCC(C(=O)c3sccc3C)C2)o1 (stereo not shown) | 2.99%
41 | COc1cccc(CNCc2ccc(OC)cc2OC)c1.O=C(O)C(=O)O | -14.1%
42 | Cl.O=C(c1ccco1)N1CCN(CCOCCOc2cccc3ccccc23)CC1 | -62.5%
43 | O=C1Nc2ccc(Br)cc2C12NNc1ccccc1O2 (stereo not shown) | 23.9%
